Several values for one entry are separate records, joined by “and”; a condition that tells them apart may be missing. Equal entries are not always repeated. Records with an inconclusive call do not appear. Activity calls are given as the source filed them. Unless noted, calls follow the shape of the full dose curve.
What was measured:
[1] = target: Estrogen receptor (Homo sapiens) (UniProt P03372); assay: qHTS assay for small molecule antagonists of estrogen receptor alpha signaling (AID 588513; active = well fitted curve in the direction sought with a large enough effect in the signal ratio, with a control signal flat, not every such curve was filed as active; the % refers to the signal ratio; also: % is scaled to controls: 0 for no effect and ±100 for the full control effect); conditions: ER-alpha-UAS-bla HEK293, beta-lactamase ratio, antagonist mode; series mostly up to 76.9 µM
Method in brief: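 Cells were plated at 5000/well and incubated 4 h at 37 C. Compounds were added as 1:2 dilution series, duplicates. 17-beta-estradiol (0.5nM final) was added for 18 h before CCF4 detection.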

[2] = target: Bile acid receptor (Homo sapiens) (UniProt Q96RI1); assay: qHTS assay for small molecule antagonists of farnesoid X receptor signaling (AID 588526); conditions: HEK293T FXR-UAS-bla, beta-lactamase ratio, antagonist mode; series mostly up to 76.7 µM; also: % is scaled to controls: 0 for no effect and ±100 for the full control effect
Method in brief: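 Concentration-response titrations were fitted to the Hill equation for half-maximal inhibition and maximal response, with data normalised to 50 uM chenodeoxycholic acid and DMSO control wells. Cells: FXR-UAS-bla HEK293T, dialyzed FBS.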

[3] = target: Glucocorticoid receptor (Homo sapiens) (UniProt P04150); assay: qHTS assay for small molecule agonists of glucocorticoid receptor signaling (AID 588532; active = well fitted curve in the direction sought with a large enough effect in the signal ratio, with a control signal flat; the % refers to the signal ratio;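 also: 100% = dexamethasone at 0.1 µM and 0% = DMSO only wells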); conditions: HeLa MMTV-bla, beta-lactamase ratio, agonist, 18 h; active compounds read high; percent of dexamethasone control, DMSO zero
Method in brief: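 MMTV-bla HeLa, beta-lactamase reporter; medium with 1% charcoal/dextran-stripped FBS; cpds up to 92 uM, 18 h, 37 C; CCF4 readout 460/530 nm; Hill fit → EC50, efficacy vs 0.1 uM dexamethasone = 100%.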

[4] = target: Glucocorticoid receptor (Homo sapiens) (UniProt P04150); assay: qHTS assay for small molecule antagonists of glucocorticoid receptor signaling (AID 588533; active = well fitted inhibition curve with a large enough effect in the signal ratio, with a control signal flat, not every such curve was filed as active; the % refers to the signal ratio;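 also: cells stimulated with 2 nM dexamethasone as agonist; % is scaled to controls: 0 for no effect and ±100 for the full control effect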); conditions: HeLa MMTV-bla, GRE beta-lactamase ratio, antagonist mode, 18 h; series mostly up to 76.8 µM
Method in brief: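 Antagonist-mode qHTS: compound titrations added to GRE-bla HeLa cells, then dexamethasone 2 nM final; 18 h, 37 C. CCF4 FRET fluorescence normalized to dexamethasone and DMSO; IC50 from Hill fit.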

[5] = target: Estrogen receptor (Homo sapiens) (UniProt P03372); assay: qHTS assay for small molecule agonists of estrogen receptor alpha signaling (AID 588514); conditions: ER-alpha-UAS-bla HEK293, beta-lactamase ratio, 18 h, percent of full estradiol response, vehicle zero; series mostly up to 76.8 µM;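 also: 0% = vehicle only and 100% = reference agonist; nearly all actives have a fitted effect of over 70% in size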
Method in brief: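 Cells were plated at 5000/well, incubated 4 hrs at 37 C, dosed with compound titration series, incubated 18 hrs at 37 C, loaded with CCF4 dye for 2 hrs at RT, then fluorescence was read.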

Bile acid receptor (Homo sapiens), sequence (Q96RI1 whole entry, looked up): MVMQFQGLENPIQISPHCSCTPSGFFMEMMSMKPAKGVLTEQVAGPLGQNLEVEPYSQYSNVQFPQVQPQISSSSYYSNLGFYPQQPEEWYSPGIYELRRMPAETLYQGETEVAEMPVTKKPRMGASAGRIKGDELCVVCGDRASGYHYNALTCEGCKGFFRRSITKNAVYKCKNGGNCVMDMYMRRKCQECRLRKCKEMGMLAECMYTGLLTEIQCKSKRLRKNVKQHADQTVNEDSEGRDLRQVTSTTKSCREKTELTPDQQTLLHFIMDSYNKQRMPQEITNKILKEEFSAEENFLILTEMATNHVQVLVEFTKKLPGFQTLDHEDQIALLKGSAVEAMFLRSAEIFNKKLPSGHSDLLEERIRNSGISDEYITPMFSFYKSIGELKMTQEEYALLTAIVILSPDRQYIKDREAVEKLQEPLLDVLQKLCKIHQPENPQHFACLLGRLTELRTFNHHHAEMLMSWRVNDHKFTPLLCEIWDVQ
Glucocorticoid receptor (Homo sapiens), sequence (P04150 whole entry, looked up): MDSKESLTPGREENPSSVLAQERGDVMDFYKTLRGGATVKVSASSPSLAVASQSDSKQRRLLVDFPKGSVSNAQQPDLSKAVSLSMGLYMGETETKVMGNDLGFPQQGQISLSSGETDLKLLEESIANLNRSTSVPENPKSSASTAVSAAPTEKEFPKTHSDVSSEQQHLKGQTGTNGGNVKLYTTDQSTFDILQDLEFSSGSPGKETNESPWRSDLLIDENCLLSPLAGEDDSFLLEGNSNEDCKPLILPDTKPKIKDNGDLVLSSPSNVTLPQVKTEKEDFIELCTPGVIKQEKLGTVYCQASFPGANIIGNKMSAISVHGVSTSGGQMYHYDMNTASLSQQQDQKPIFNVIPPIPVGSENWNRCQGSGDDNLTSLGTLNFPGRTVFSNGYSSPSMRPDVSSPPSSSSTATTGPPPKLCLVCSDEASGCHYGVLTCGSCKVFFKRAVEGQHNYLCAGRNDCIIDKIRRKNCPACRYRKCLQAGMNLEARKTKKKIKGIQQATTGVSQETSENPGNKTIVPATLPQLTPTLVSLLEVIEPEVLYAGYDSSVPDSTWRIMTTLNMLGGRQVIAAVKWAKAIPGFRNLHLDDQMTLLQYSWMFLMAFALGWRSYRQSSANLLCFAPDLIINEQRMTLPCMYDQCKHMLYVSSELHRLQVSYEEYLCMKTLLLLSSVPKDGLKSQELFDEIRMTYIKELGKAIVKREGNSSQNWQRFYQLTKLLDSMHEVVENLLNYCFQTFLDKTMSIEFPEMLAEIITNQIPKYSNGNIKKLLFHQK
Estrogen receptor (Homo sapiens), sequence (P03372 whole entry, looked up): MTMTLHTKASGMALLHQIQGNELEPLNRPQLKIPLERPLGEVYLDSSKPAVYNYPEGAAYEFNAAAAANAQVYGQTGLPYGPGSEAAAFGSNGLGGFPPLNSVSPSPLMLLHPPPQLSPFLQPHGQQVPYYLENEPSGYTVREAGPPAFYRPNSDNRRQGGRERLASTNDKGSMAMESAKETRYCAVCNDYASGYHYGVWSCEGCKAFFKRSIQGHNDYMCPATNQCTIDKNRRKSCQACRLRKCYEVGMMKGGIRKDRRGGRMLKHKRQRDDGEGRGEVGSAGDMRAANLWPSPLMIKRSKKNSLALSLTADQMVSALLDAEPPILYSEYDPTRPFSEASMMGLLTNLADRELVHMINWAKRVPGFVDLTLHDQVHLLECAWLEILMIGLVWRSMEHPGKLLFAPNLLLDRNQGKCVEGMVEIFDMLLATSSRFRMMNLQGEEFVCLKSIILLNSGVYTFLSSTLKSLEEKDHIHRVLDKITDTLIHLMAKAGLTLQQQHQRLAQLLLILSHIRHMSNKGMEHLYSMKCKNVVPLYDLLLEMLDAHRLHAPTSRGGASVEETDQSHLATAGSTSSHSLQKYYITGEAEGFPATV

Nc1ccc(Sc2ccc(N)cc2)cc1
inactive: Potency [1] | outcome [2] | activation [3] 8.24% and -4.53% | Potency [4]

CCCN(CCC)c1c([N+](=O)[O-])cc(S(N)(=O)=O)cc1[N+](=O)[O-]
inactive: outcome [5] | outcome [2] | activation [3] -3.33%

Nc1ccc(N=Nc2ccccc2)cc1
inactive: outcome [2] | activation [3] -2.94% | Potency [4]

CCCCOC(=O)c1ccccc1C(=O)OCc1ccccc1
inactive: activation [3] 3.04% and 3.89% | Potency [4]

Reference: PubChem BioAssay (NCATS)
